DT40 TDP1 CPT – growth inhibition of DT40 Tdp1-/-;hTDP1 cells with camptothecin (screen for TDP1 inhibitors); AID 686979; 420,000 tested, 12% active; chicken DT40 Tdp1-/-;hTDP1 cells + 20 nM CPT, ATP luminescence, 48 h; Potency, µM (series often up to 46.2 µM), most hits filed as inhibitors; further: nearly all actives have a fitted effect of over 55% in size
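Chicken DT40 Tdp1-/- cells complemented with human TDP1, 400 cells/well, exposed to compounds plus 20 nM camptothecin for at least 48 h at 37 C; viability read as ATP content by CellTiter-Glo luminescence.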
VP16 counter – Gal4-VP16 reporter inhibition counter-screen; Drosophila S2 Gal4-VP16 UAS-luciferase, luminescence, 20 h; Potency, µM (highest dose often 53.6 µM), hits mostly inhibitors; 310,000 tested, 3.5% active;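 further: Gal4-VP16 expression switched on by copper sulfate through the metallothionein promoter; nearly all actives have a fitted effect of over 50% in size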
12-LOX inh – ALOX12 (human) lipoxygenase inhibition; Potency, µM (titrated, usually from 108 µM), hits mostly inhibitors; 580,000 tested, 1.1% active; purified 12hLO, xylenol orange hydroperoxide absorbance; P18054
Target sequence (P18054 whole entry, looked up): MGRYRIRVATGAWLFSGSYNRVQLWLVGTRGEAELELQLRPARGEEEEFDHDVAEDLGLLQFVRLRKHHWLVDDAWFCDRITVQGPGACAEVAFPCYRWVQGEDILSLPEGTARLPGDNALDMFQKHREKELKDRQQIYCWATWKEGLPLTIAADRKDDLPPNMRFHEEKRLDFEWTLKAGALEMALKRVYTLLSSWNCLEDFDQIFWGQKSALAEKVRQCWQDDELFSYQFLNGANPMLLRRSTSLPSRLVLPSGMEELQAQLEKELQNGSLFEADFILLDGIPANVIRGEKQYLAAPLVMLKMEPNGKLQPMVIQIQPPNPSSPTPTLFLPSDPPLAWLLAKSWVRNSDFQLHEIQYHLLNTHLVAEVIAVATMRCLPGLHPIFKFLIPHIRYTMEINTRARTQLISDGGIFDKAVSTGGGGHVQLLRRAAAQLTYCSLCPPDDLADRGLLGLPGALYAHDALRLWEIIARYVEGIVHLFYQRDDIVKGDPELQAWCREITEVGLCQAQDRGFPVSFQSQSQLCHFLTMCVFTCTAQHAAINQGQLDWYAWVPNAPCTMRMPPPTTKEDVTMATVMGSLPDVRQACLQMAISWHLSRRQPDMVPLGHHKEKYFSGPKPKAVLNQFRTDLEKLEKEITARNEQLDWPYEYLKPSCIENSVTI
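Purified human 12hLO (150 nM final) in 25 mM Hepes, 0.01% Triton X-100, pH 7.0 was preincubated 15 min at room temperature with compound. Then 40 uM arachidonic acid was added, 30 min. Hydroperoxide was read by Fe-XO absorbance ratio 573/405 nm.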
TDP1 cell noCPT – qHTS for Inhibitors of human tyrosyl-DNA phosphodiesterase 1 (TDP1): qHTS in cells in absence of CPT | DT40 Tdp1-/- hTDP1 cells, no CPT, ATP luminescence, 48 h | Potency, µM (top dose mostly 46.2 µM), actives largely listed as inhibitors | 420,000 tested, 15% active | AID 686978, 2013; further: nearly all actives have a fitted effect of over 55% in size
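Camptothecin absent (DMSO only). Human TDP1-complemented DT40 knockout cells, 400 cells/well, 37 °C for minimum 48 hr; ATP measured via CellTiter-Glo, 30 min dark incubation, luminescence.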
ELG1 repair inh – blocks ELG1-dependent DNA repair in HEK293T cells. 330,000 tested, 2.3% active. Potency, µM (doses to about 46.1 µM), hits mostly inhibitors. HEK293T ELG1-luciferase reporter, luminescence, 16 h; DNA damage induced by 5-fluorouridine. AID 504467; further: nearly all actives have a fitted effect of over 55% in size
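Luminescence from the luciferase reporter, measured 30 min after ONE-Glo reagent at room temperature, was the read-out. Beforehand, 2,000 cells per well were exposed for 16 hr at 37 °C to 5-fluorouridine together with compound or vehicle.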
RORg inh – blocks mouse ROR gamma transcriptional activity | P51450 | 310,000 tested, 5.4% active | Drosophila S2 Gal4-RORgamma UAS-luciferase reporter, 20 h | Potency, µM (top dose mostly 53.6 µM), usual class: inhibitors; further: nearly all actives have a fitted effect of over 60% in size
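Schneider cells (Drosophila), stable Gal4 DBD–ROR gamma + UAS-luc; 1 hr cmpd preincubation; Cu2+ induction 700 uM final; 20 hr ambient; luminescence.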
Hits are given with their value; – = inactive; ? = inconclusive; · = not tested or not shown; [ ] = remark or other dose. An excerpt weighted towards active compounds, which were near 15% of everything screened. The call rests on the fitted dose curve; in most records, active means well fitted curve in the direction sought with a large enough effect; inconclusive means small, poorly fitted or top-dose-only effect, or another doubt; inactive means no such curve, though single readings can be large; an effect the other way counts as inactive or inconclusive.

SMILES	DT40 TDP1 CPT	VP16 counter	12-LOX inh	TDP1 cell noCPT	ELG1 repair inh	RORg inh
CC(CC(=O)NCc1ccco1)S(=O)(=O)c1ccc2c(c1)CCN2C(=O)C1CC1 (centres undefined)	18µM	–	–	?	–	–
Cc1ccccc1OCc1nc(C2CN(C(=O)c3cc4ccccc4[nH]3)C2)no1	·	·	–	·	·	·
Cc1cc(C)nc(Nc2nc3ccccc3[nH]2)n1	–	–	–	–	?	–
CC1(C(=O)NCc2ccccc2Br)CCN1Cc1c(F)cccc1F (centres undefined)	?	·	–	?	·	·
Cc1cc(Cl)ccc1OCC(=O)Nc1ccncc1	?	?	–	5.8µM	?	?
O=[N+]([O-])CC(c1ccc(F)cc1)c1c[nH]c2ccccc12 (centres undefined)	7.3µM	–	–	6.5µM	?	–
O=C(NC(=O)c1ccccc1O)c1ccc(C(F)(F)F)cc1	12µM	8.9µM	–	7.3µM	?	?
N/C(=N\OC(=O)c1cccc2ccccc12)c1ccccn1	?	–	–	?	?	?
O=C(Nc1cccc(S(=O)(=O)NC2=NCCCCC2)c1)c1cccnc1Cl	–	–	–	–	–	–
Cc1c(Cc2ccccc2)sc(/N=C/c2ccc3ccccc3c2)c1C(N)=O	0.73µM	–	·	0.82µM	?	–
O=C(Nc1nc2ccccc2s1)C1CCN(S(=O)(=O)c2cc([N+](=O)[O-])ccc2Cl)CC1	15µM	?	–	15µM	–	?
CCCC/C(O)=C1\C(=O)CC(C)(C)CC1=Nc1ccc(OC)cc1	?	–	–	?	–	?
CCn1c(C(=O)NCc2ccccc2Br)cc2oc3ccccc3c21	21µM	·	–	–	·	·
C/C(=N\Nc1cccc(Cl)c1)c1ccc(-n2ccnc2)cc1	?	–	?	16µM	–	–
CCN1CCN(C(=O)Cn2ncc3c4ccccc4n(Cc4ccccc4F)c3c2=O)CC1	14.6µM	·	–	18.4µM	·	·
N/C(Cc1cccc2ccccc12)=N\OC(=O)c1ccc(Br)o1	·	–	?	·	–	–
COc1ccccc1C(=O)Nc1cc(-c2cccc(Br)c2)nn1-c1ccccc1	14.6µM	·	–	7.31µM	·	·
COc1ccc(-n2c(C)cc(/C=C3/SC(=S)N(C)C3=O)c2C)cc1	21µM	?	–	18µM	?	–
CCOc1ccc(-c2c(=O)n(OCC)c3ccccc3[n+]2[O-])cc1	–	–	?	–	–	–
Cc1cc(Cl)ccc1Nc1nc(NCc2ccc3c(c2)OCO3)nc2nccnc12	·	·	–	·	·	·
COC(=O)N(C)Cc1ccc(-c2ccccc2)cc1	·	·	–	·	·	·
Cc1c(C(=O)NCCCN2CCCCC2)oc2ccc3c(c12)C(O)CC1(CCCCC1)O3 (centres undefined)	?	–	–	16.4µM	–	–
COc1ccc(-c2csc(NC(=O)CSc3n[nH]c(N)n3)n2)cc1	?	–	–	?	?	–
O=c1c(Cl)c(NCc2ccc(F)cc2)cnn1C12CC3CC(CC(C3)C1)C2	16µM	?	–	16µM	?	–[10 µM]
CCCn1c(Cn2ccnc2C)nc2cc(NC(=O)COc3ccc(OC)cc3)ccc21	·	·	–	·	·	·
SMILES	DT40 TDP1 CPT	VP16 counter	12-LOX inh	TDP1 cell noCPT	ELG1 repair inh	RORg inh
O=C(NCCNC(=O)c1cc2ccccc2[nH]1)C(=O)N1CCCC1	·	·	–	·	·	·
CCc1noc(-c2cccn3c(CNC(=O)c4cc(Cl)ccc4F)nnc23)n1	·	·	–	·	·	·
Cc1ccc(-c2cc(C(=O)N(Cc3ccc(C(C)(C)C)cc3)Cc3ccco3)no2)cc1	18.4µM	·	–	13µM	·	·
Cc1ccc(C)c(N=Nc2ccc(O)c3ncccc23)c1	2.06µM	–	?	2.06µM	?	0.112µM
COc1ccc(C)c2sc(NC(=O)CCS(=O)(=O)c3ccccc3)nc12	23µM	?	–	16µM	?	–
CN1CCN(CC(N)C2CCCCC2)CC1 (centres undefined)	·	·	–[12.5 µM]	·	·	·
Cc1ccc(N2CC(C)Cn3c2nc2c3c(=O)n(CC(=O)OCc3ccccc3)c(=O)n2C)cc1C (centres undefined)	11.2µM	–	–	17.8µM	?	–
CC1(C)C(c2ccccc2)=[N+]([O-])C(c2ccc(Cl)cc2Cl)N1O (centres undefined)	·	·	–	·	·	·
CCOC(=O)C1CCCN(C(=O)c2cc(-c3ccco3)nc3ccccc23)C1 (centres undefined)	–	·	8.9µM	–	–	·
C=CCN=c1scc(C)n1/N=C/c1ccc(O)c(O)c1	16µM	–	?	7.3µM	?	18µM
CCCCCn1nc(C(=O)Nc2cccc(Br)c2)c2ccccc2c1=O	·	·	–	·	·	·
C[n+]1ccccc1C1CCCC/C1=N\NC(N)=S (centres undefined)	–	–	?	–	–	–
CCOC(=O)c1ccc(NC(=O)c2ccc(C)c(S(=O)(=O)N3CCOCC3)c2)cc1	?	?	–	23.1µM	4.61µM	–
Cn1sccc1=O	2.91µM	·	–	2.91µM	–	·
COc1cc(Nc2nc3ccccc3nc2-n2nc(C)cc2C)cc(OC)c1	·	·	–	·	·	·
O=C(Nc1ncc(Cc2cccc(Cl)c2Cl)s1)c1ccc([N+](=O)[O-])cc1	13µM	–	–	16µM	–	–
CC(=O)Nc1ccc(N2C(=O)CC(c3ccccc3)CC2=O)cc1	–	–	–	–	–	–
O=C(NCCN1CCN(c2cccc(Cl)c2)CC1)Nc1ccccc1C(F)(F)F	?	·	–	18µM	·	·
Cc1ccc(-n2c(-c3cccc(C)c3)nc3c(cnn3-c3ccccc3)c2=O)cc1	?	·	–	?	·	·
CC(C)COP(=O)(OCC(C)C)C(Nc1ccccc1)c1ccc2c(c1)OCO2 (centres undefined)	14.6µM	–	–	?	?	?
Fc1ccc(-c2nnc(-c3ccc(Cl)cc3Cl)o2)cc1	–	10µM	–	–	?	14µM
COC(=O)[C@@H]1Cc2c([nH]c3ccccc23)[C@H]2C[C@H](NCc3cccs3)C[C@@H](c3ccc(F)cc3)N21	·	·	–	·	·	·
N#Cc1c(NC(=O)CSc2ncn[nH]2)sc2c1CCCC2	?	0.11µM	–	?	–	0.32µM
C/C(=N/NC(=O)C(=O)N/N=C(/C)c1ccccc1)c1ccccc1	·	–	–	·	–	–
O=C(CSc1nc2ccccc2c(=O)n1CC1CCCO1)N1CCN(c2ccccc2)CC1 (centres undefined)	26µM	·	–	23µM	·	·

From PubChem
